Test results: PubChem BioAssay AID1159580 (chemical genetic matrix, 2015)
The whole screen tested about 5,500 compounds, of which about 2,000 (36%) were called active. Roughly 18% stayed inconclusive and do not appear here. Rule as the data show it: active = normalized growth mostly below about 0.91 (no sharp cut-off); inconclusive = no clear call, values can overlap the other calls; inactive = mostly above about 0.92. This is one part of the list.

Test: chemical genetic growth profiling, strain panel (AID 1159580);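 also: tested at 20 µM; growth read once vehicle control cultures reached saturation at 30 °C; 1 = growth at the plate median or of vehicle wells; lower values mean less growth of the strain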
Settings: growth OD

Measured: normalized growth

COC[C@]12CN(C=O)C3[C@@H]4[C@H](OC)C1[C@]3(C1CC3(O)C(OC)C(O)C4(OC(C)=O)C1C3OC(=O)c1ccccc1)[C@@H](OC)C[C@H]2O (stereo not given in full)
inactive: S. cerevisiae deletion strains, locus YJR066W, strain TOR1, active compounds read low 0.991 | S. cerevisiae deletion strains, locus YJR075W, strain HOC1, active compounds read low 1.02 | S. cerevisiae deletion strains, locus YKL009W, strain mrt4, active compounds read low 0.991 | S. cerevisiae deletion strains, locus YKL068W, active compounds read low 1 | S. cerevisiae deletion strains, locus YKL085W, strain MDH1 (second series), active compounds read low 1.01 | S. cerevisiae deletion strains, locus YKL085W, strain MDH1, active compounds read low 1.01 | S. cerevisiae deletion strains, locus YKL160W, strain elf1, active compounds read low 1.01 | S. cerevisiae deletion strains, locus YKR001C, strain vps1, active compounds read low 1.02 | S. cerevisiae deletion strains, locus YKR026C, strain gcn3, active compounds read low 1.02 | S. cerevisiae deletion strains, locus YKR091W, strain srl3, active compounds read low 1.01 | S. cerevisiae deletion strains, locus YLL001W, strain dnm1, active compounds read low 1.01 | S. cerevisiae deletion strains, locus YLL026W, active compounds read low 1.01 | S. cerevisiae deletion strains, locus YLL041C, strain sdh2, active compounds read low 1.01 | S. cerevisiae deletion strains, locus YLR027C, strain aat2, active compounds read low 1 | S. cerevisiae deletion strains, locus YLR039C, strain RIC1, active compounds read low 1.06 | S. cerevisiae deletion strains, locus YLR058C, strain SHM2, active compounds read low 1.02 | S. cerevisiae deletion strains, locus YLR102C, strain apc9, active compounds read low 1.01 | S. cerevisiae deletion strains, locus YLR113W, strain HOG1, active compounds read low 0.972 | S. cerevisiae deletion strains, locus YLR221C, strain rsa3, active compounds read low 1.01 | S. cerevisiae deletion strains, locus YLR258W, strain gsy2, active compounds read low 1.02 | S. cerevisiae deletion strains, locus YLR262C, strain YPT6 (second series), active compounds read low 0.995 | S. cerevisiae deletion strains, locus YLR262C, strain YPT6, active compounds read low 1.04 | S. cerevisiae deletion strains, locus YLR268W, strain sec22, active compounds read low 0.992 | S. cerevisiae deletion strains, locus YLR320W, strain mms22, active compounds read low 1.03 | S. cerevisiae deletion strains, locus YLR342W, strain FKS1 (second series), active compounds read low 1.01 | S. cerevisiae deletion strains, locus YLR342W, strain FKS1, active compounds read low 1.03 | S. cerevisiae deletion strains, locus YLR357W, strain rsc2, active compounds read low 1.01 | S. cerevisiae deletion strains, locus YLR370C, strain arc18, active compounds read low 1.01 | S. cerevisiae deletion strains, locus YLR371W, strain rom2, active compounds read low 0.995 | S. cerevisiae deletion strains, locus YLR384C, strain iki3, active compounds read low 1.01 | S. cerevisiae deletion strains, locus YLR418C, strain cdc73, active compounds read low 1.05 | S. cerevisiae deletion strains, locus YML016C, strain PPZ1, active compounds read low 0.999 | S. cerevisiae deletion strains, locus YML032C, strain rad52, active compounds read low 0.995 | S. cerevisiae deletion strains, locus YML120C, strain ndi1, active compounds read low 1.01 | S. cerevisiae deletion strains, locus YML124C, strain tub3, active compounds read low 1.01 | S. cerevisiae deletion strains, locus YMR058W, strain fet3, active compounds read low 1.01 | S. cerevisiae deletion strains, locus YMR078C, strain ctf18, active compounds read low 1.01 | S. cerevisiae deletion strains, locus YMR125W, strain sto1, active compounds read low 1.01 | S. cerevisiae deletion strains, locus YMR129W, active compounds read low 1.01 | S. cerevisiae deletion strains, locus YMR205C, strain PFK2, active compounds read low 1.01 | S. cerevisiae deletion strains, locus YMR223W, strain ubp8, active compounds read low 1.01 | S. cerevisiae deletion strains, locus YMR231W, strain pep5, active compounds read low 1 | S. cerevisiae deletion strains, locus YMR307W, strain GAS1, active compounds read low 1.02 | S. cerevisiae deletion strains, locus YNL067W, strain RPL9B, active compounds read low 1.03 | S. cerevisiae deletion strains, locus YNL071W, strain lat1, active compounds read low 1 | S. cerevisiae deletion strains, locus YNL183C, strain NPR1, active compounds read low 0.987 | S. cerevisiae deletion strains, locus YNL209W, strain ssb2, active compounds read low 1 | S. cerevisiae deletion strains, locus YNL233W, strain BNI4, active compounds read low 1.01 | S. cerevisiae deletion strains, locus YNL248C, strain rpa49, active compounds read low 1.02 | S. cerevisiae deletion strains, locus YNL250W, strain rad50, active compounds read low 1.04 | S. cerevisiae deletion strains, locus YNL271C, strain bni1, active compounds read low 1.02 | S. cerevisiae deletion strains, locus YNL298W, strain CLA4, active compounds read low 1.02 | S. cerevisiae deletion strains, locus YNL307C, strain MCK1, active compounds read low 1.01 | S. cerevisiae deletion strains, locus YNL322C, strain KRE1 (second series), active compounds read low 1.02 | S. cerevisiae deletion strains, locus YNR049C, strain mso1, active compounds read low 1.01 | S. cerevisiae deletion strains, locus YNR052C, strain pop2, active compounds read low 1.01 | S. cerevisiae deletion strains, locus YOL006C, strain TOP1, active compounds read low 1.03 | S. cerevisiae deletion strains, locus YOL012C, strain htz1 0.737 | S. cerevisiae deletion strains, locus YOL147C, strain pex11, active compounds read low 1 | S. cerevisiae deletion strains, locus YOR001W, strain rrp6, active compounds read low 1.02 | S. cerevisiae deletion strains, locus YOR061W, strain CKA2, active compounds read low 1.01 | S. cerevisiae deletion strains, locus YOR069W, strain VPS5, active compounds read low 1.01 | S. cerevisiae deletion strains, locus YOR070C, strain gyp1, active compounds read low 1 | S. cerevisiae deletion strains, locus YOR080W, strain dia2, active compounds read low 1.01 | S. cerevisiae deletion strains, locus YOR083W, strain WHI5, active compounds read low 1.01 | S. cerevisiae deletion strains, locus YOR106W, strain vam3, active compounds read low 1 | S. cerevisiae deletion strains, locus YOR136W, strain idh2, active compounds read low 1.01 | S. cerevisiae deletion strains, locus YOR144C, strain elg1, active compounds read low 1.01 | S. cerevisiae deletion strains, locus YOR184W, strain ser1, active compounds read low 1.01 | S. cerevisiae deletion strains, locus YOR231W, strain MKK1, active compounds read low 1.01 | S. cerevisiae deletion strains, locus YOR265W, strain rbl2, active compounds read low 1 | S. cerevisiae deletion strains, locus YOR270C, strain vph1, active compounds read low 1.03 | S. cerevisiae deletion strains, locus YOR290C, strain snf2, active compounds read low 1.02 | S. cerevisiae deletion strains, locus YOR316C, strain cot1, active compounds read low 1.01 | S. cerevisiae deletion strains, locus YPL051W, strain arl3, active compounds read low 1.01 | S. cerevisiae deletion strains, locus YPL078C, strain atp4, active compounds read low 1.01 | S. cerevisiae deletion strains, locus YPL106C, strain sse1, active compounds read low 0.999 | S. cerevisiae deletion strains, locus YPL240C, strain hsp82, active compounds read low 1.01 | S. cerevisiae deletion strains, locus YPL256C, strain CLN2, active compounds read low 1.08 | S. cerevisiae deletion strains, locus YPR119W, strain clb2, active compounds read low 1 | S. cerevisiae deletion strains, locus YPR141C, strain kar3, active compounds read low 0.998 | S. cerevisiae deletion strains, locus YPR163C, strain tif3, active compounds read low 1.01 | S. cerevisiae deletion strains, locus YPR167C, strain met16, active compounds read low 1.01 | S. cerevisiae deletion strains, strain wtn01, active compounds read low 0.99 | S. cerevisiae strains, strain wild type, active compounds read low 1.02
